According to ChEMBL document CHEMBL1961873, “Compounds: GSK PKIS; Assays: Nanosyn kinase panel” (2012):

Legend:
[1] = biological target: Sphingosine kinase 1 (Homo sapiens) (UniProt Q9NYA1); details: at 1 µM;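 further: mean SPHK1 inhibition value reported from the GSK PKIS kinase panel screen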
[2] = biological target: T1, Sphingosine kinase 2 (Homo sapiens) (UniProt Q9NRA0); details: at 0.1 µM
T1 sequence (whole entry): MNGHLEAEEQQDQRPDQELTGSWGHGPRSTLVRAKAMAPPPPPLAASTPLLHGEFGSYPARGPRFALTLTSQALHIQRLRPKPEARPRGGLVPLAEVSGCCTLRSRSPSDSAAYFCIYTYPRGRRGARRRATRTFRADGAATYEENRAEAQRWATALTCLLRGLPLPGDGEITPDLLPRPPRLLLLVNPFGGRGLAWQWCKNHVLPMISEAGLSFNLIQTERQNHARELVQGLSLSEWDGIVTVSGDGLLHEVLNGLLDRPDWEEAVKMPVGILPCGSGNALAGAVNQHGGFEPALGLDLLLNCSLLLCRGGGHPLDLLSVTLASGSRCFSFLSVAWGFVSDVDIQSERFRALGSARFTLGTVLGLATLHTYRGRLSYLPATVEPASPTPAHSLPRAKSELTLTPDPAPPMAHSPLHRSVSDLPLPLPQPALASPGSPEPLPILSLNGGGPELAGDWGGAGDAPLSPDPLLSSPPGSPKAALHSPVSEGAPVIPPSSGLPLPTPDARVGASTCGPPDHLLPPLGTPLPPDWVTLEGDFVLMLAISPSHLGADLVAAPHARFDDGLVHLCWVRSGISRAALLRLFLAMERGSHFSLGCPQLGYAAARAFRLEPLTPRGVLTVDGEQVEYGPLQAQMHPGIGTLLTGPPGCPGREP

[3] = biological target: T1, Sphingosine kinase 2 (Homo sapiens); details: at 1 µM
[4] = biological target: Casein kinase II subunit alpha (Homo sapiens) (UniProt P68400); details: at 0.1 µM
[5] = biological target: Casein kinase II subunit alpha (Homo sapiens) (UniProt P68400); details: at 1 µM
[6] = biological target: T2, Inhibitor of nuclear factor kappa-B kinase subunit alpha (Homo sapiens) (UniProt O15111); details: at 0.1 µM
T2 sequence (whole entry): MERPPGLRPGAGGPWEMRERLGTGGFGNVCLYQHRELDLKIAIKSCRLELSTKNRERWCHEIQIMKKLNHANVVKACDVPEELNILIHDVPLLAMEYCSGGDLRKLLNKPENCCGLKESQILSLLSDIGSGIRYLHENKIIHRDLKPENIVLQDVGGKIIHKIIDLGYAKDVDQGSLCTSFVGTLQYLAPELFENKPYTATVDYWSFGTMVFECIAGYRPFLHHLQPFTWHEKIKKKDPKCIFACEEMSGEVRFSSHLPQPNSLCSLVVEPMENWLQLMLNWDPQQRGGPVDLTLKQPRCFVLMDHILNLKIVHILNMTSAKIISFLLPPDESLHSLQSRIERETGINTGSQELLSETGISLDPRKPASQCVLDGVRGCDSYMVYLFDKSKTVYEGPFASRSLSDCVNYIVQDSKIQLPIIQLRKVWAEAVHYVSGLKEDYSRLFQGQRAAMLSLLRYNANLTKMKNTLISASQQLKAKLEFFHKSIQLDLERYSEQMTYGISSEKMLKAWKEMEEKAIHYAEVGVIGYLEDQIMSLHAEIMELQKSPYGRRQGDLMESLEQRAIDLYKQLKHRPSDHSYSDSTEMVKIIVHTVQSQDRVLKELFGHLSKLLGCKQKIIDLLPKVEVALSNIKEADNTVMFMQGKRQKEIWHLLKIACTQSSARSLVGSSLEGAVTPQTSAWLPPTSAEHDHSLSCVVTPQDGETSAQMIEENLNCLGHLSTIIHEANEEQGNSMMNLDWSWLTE

[7] = biological target: T2, Inhibitor of nuclear factor kappa-B kinase subunit alpha (Homo sapiens); details: at 1 µM
[8] = biological target: T3, Inhibitor of nuclear factor kappa-B kinase subunit beta (Homo sapiens) (UniProt O14920); details: at 0.1 µM
T3 sequence (whole entry): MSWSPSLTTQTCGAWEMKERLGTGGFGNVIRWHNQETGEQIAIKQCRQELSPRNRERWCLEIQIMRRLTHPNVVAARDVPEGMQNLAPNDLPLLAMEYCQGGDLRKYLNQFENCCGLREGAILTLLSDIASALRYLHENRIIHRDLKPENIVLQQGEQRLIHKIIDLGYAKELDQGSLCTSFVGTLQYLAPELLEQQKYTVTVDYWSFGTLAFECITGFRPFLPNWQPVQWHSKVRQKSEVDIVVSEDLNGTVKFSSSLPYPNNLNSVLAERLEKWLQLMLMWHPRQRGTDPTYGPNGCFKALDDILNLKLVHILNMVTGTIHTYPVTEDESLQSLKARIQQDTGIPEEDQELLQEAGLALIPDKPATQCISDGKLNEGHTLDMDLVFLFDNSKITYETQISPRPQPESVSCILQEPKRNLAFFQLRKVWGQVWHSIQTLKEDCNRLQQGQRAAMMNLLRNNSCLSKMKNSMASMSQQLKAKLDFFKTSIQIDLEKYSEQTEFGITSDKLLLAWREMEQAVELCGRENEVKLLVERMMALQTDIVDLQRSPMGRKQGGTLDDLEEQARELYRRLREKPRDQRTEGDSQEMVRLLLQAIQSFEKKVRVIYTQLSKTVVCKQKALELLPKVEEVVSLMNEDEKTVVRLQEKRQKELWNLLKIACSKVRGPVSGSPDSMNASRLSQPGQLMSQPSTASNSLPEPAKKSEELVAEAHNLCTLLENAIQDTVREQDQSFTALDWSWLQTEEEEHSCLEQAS

[9] = biological target: T3, Inhibitor of nuclear factor kappa-B kinase subunit beta (Homo sapiens); details: at 1 µM
[10] = biological target: T4, Inhibitor of nuclear factor kappa-B kinase subunit epsilon (Homo sapiens) (UniProt Q14164); details: at 0.1 µM
T4 sequence (whole entry): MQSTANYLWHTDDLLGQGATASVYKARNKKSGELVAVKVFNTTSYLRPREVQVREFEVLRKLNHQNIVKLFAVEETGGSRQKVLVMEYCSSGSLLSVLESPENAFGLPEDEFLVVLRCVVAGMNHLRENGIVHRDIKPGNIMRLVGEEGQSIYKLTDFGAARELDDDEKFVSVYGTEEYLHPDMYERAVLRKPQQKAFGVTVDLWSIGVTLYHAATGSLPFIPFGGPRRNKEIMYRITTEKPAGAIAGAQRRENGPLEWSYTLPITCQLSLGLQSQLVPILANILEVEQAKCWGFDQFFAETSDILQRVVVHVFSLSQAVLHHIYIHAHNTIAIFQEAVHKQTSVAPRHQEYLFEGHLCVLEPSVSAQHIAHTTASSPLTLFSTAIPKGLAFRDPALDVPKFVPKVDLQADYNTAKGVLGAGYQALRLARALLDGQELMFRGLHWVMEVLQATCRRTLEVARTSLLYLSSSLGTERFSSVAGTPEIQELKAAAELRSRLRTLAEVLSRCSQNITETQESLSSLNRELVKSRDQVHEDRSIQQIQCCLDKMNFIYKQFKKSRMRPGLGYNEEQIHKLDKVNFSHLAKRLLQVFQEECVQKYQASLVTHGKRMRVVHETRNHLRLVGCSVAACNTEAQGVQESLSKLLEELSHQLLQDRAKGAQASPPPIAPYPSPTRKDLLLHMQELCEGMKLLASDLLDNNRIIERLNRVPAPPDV

[11] = biological target: T4, Inhibitor of nuclear factor kappa-B kinase subunit epsilon (Homo sapiens); details: at 1 µM
[12] = biological target: T5, Serine/threonine-protein kinase Nek1 (Homo sapiens) (UniProt Q96PY6); details: at 0.1 µM
T5 sequence (whole entry): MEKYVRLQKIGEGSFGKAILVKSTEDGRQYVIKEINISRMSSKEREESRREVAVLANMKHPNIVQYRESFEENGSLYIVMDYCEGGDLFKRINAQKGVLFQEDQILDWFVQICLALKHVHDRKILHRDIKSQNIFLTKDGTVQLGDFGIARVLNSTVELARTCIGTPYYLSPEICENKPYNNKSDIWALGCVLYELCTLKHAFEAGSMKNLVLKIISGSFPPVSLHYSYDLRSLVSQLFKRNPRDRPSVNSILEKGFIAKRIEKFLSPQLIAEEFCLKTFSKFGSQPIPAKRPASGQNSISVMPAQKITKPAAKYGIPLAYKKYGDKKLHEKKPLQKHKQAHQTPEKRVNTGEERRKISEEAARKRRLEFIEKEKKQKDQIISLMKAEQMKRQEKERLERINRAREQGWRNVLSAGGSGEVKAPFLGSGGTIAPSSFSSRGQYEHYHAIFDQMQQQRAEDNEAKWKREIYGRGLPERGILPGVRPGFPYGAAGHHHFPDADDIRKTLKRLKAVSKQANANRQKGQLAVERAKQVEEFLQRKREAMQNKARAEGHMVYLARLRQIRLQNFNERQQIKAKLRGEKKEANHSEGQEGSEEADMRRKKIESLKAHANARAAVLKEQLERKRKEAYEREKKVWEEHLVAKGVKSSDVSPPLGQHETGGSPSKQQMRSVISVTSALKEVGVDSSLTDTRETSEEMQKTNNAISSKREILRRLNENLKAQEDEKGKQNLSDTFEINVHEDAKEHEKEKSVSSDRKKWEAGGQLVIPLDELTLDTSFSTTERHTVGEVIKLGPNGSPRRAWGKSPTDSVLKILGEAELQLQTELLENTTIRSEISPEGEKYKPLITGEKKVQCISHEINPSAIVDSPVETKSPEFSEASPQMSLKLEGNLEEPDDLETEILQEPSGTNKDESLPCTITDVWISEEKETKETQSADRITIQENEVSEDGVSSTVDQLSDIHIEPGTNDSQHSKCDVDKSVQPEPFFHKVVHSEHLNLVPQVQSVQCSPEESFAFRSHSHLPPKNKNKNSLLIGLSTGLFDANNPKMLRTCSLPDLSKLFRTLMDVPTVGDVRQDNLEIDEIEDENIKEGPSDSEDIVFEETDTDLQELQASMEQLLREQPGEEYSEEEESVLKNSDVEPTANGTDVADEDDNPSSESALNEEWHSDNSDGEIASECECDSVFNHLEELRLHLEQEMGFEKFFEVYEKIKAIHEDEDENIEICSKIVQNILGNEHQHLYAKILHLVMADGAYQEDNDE

[13] = biological target: T5, Serine/threonine-protein kinase Nek1 (Homo sapiens); details: at 1 µM
[14] = biological target: T6, Serine/threonine-protein kinase Nek2 (Homo sapiens) (UniProt P51955); details: at 0.1 µM
T6 sequence (whole entry): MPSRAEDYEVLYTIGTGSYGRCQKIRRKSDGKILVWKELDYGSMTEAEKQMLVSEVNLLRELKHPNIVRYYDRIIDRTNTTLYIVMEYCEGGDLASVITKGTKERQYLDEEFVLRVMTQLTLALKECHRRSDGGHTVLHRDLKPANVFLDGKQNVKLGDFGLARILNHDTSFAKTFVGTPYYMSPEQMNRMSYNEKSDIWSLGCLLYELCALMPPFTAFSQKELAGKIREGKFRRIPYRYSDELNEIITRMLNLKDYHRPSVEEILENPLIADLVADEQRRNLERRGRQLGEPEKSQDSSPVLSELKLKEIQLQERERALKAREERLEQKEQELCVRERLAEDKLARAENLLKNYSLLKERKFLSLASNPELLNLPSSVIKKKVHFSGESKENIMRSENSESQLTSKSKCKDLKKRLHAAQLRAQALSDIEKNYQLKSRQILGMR

[15] = biological target: T6, Serine/threonine-protein kinase Nek2 (Homo sapiens); details: at 1 µM
[16] = biological target: Serine/threonine-protein kinase Nek6 (Homo sapiens) (UniProt Q9HC98); details: at 0.1 µM
[17] = biological target: Serine/threonine-protein kinase Nek6 (Homo sapiens) (UniProt Q9HC98); details: at 1 µM
[18] = biological target: Serine/threonine-protein kinase Nek7 (Homo sapiens) (UniProt Q8TDX7); details: at 0.1 µM
[19] = biological target: Serine/threonine-protein kinase Nek7 (Homo sapiens) (UniProt Q8TDX7); details: at 1 µM
[20] = biological target: T7, Serine/threonine-protein kinase Nek9 (Homo sapiens) (UniProt Q8TD19); details: at 0.1 µM;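 further: reported value is the mean percent inhibition of NEK9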
T7 sequence (whole entry): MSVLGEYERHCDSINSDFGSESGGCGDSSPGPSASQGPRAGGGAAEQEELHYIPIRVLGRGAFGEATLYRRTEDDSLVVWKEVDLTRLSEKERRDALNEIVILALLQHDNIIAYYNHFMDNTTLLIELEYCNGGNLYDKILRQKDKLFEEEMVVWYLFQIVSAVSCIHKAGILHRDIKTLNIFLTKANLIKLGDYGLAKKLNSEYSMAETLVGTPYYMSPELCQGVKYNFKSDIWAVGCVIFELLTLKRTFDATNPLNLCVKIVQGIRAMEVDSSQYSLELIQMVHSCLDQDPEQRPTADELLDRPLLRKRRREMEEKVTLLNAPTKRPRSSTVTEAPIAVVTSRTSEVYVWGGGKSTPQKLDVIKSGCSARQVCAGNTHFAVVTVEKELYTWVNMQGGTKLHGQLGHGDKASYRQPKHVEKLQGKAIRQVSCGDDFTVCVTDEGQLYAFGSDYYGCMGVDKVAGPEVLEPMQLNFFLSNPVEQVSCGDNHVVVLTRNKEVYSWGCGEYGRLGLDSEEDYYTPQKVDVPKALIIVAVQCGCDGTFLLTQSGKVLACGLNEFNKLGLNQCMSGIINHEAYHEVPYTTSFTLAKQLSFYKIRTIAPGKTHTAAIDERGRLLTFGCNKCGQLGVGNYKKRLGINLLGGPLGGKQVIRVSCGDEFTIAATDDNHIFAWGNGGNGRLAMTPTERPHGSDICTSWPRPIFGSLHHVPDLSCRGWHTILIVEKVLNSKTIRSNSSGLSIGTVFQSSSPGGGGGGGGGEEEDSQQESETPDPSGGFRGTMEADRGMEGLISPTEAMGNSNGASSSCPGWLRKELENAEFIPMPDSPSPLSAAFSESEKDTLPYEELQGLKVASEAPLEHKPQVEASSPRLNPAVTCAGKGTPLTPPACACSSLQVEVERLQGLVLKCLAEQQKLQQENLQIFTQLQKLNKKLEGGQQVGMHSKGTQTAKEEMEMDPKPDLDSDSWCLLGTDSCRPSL

Chain of Serine/threonine-protein kinase Nek7 (Homo sapiens) (Q8TDX7 whole entry, looked up): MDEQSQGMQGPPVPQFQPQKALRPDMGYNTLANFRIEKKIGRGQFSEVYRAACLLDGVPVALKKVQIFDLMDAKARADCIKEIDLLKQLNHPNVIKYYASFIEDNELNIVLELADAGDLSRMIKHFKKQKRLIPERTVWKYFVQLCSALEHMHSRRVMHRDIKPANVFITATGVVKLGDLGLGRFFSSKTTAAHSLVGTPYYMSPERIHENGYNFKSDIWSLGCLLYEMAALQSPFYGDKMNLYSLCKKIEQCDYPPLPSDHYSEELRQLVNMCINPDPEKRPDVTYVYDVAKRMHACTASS
Chain of Casein kinase II subunit alpha (Homo sapiens) (P68400 whole entry, looked up): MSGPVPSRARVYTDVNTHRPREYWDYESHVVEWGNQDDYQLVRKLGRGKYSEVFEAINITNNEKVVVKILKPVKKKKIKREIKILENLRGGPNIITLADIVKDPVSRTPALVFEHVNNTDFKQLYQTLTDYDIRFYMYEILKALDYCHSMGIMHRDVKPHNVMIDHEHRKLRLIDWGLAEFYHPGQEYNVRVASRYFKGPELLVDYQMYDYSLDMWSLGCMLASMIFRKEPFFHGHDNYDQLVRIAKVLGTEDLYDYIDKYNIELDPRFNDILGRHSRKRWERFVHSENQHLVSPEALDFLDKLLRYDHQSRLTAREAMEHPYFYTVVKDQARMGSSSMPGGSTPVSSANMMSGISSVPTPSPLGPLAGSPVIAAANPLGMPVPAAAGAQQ
Chain of Serine/threonine-protein kinase Nek6 (Homo sapiens) (Q9HC98 whole entry): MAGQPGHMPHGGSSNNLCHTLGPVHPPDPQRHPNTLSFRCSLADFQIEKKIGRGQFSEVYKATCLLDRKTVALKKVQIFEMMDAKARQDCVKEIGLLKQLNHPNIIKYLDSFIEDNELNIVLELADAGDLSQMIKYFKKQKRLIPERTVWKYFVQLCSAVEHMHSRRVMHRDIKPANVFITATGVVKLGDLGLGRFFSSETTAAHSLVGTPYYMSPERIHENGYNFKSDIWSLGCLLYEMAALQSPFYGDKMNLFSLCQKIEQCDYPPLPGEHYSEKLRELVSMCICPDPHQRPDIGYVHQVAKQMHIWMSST
Chain of Sphingosine kinase 1 (Homo sapiens) (Q9NYA1 whole entry): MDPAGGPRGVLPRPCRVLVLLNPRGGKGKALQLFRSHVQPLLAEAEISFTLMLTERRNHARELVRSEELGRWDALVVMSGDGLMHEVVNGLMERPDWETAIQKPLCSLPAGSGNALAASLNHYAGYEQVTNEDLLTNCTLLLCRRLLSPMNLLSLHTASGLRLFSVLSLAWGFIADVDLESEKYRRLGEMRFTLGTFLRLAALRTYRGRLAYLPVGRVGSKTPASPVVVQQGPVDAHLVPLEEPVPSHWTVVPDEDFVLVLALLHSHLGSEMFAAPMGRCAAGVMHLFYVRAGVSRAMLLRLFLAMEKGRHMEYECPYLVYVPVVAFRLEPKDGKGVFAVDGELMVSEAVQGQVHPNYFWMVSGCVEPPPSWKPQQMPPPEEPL

Structure (SMILES): CS(=O)(=O)CCNCc1ccc(-c2ccc3ncnc(Nc4ccc(OCc5ccccc5)cc4)c3c2)o1
- inhibition [1]: -3.83%
- inhibition [2]: -0.85%
- inhibition [3]: 0.16%
- inhibition [4]: 9.29%
- inhibition [5]: 3.86%
- inhibition [6]: 4.92%
- inhibition [7]: 3.98%
- inhibition [8]: 5.26%
- inhibition [9]: 5.3%
- inhibition [10]: 5.66%
- inhibition [11]: 4.6%
- inhibition [12]: 2.22%
- inhibition [13]: 2.22%
- inhibition [14]: 4.68%
- inhibition [15]: 3.32%
- inhibition [16]: 2.28%
- inhibition [17]: 3.11%
- inhibition [18]: 2.47%
- inhibition [19]: 3.65%
- inhibition [20]: 5.77%
